Compound activity: PubChem, Broad Institute
NOMO-1 viab = STK33 inhibitor candidate reducing NOMO-1 cell viability; NOMO-1 AML viability, CellTiter-Glo luminescence, 72 h; inhibition, % (concentration not given with the values); 37,000 compounds, 7.5% hits; AID 2330; in the data active = inhibition above about 80%; inconclusive = no clear call, values can overlap the other calls
STK33 kin inh = blocks human STK33 kinase activity; Q9BYT3; ADP-Glo luminescence, MBP substrate; inhibition, % at 12.5 µM; 27,000 compounds, 0.44% hits; in the data active = inhibition above about 20%; inconclusive = no clear call, values can overlap the other calls
Target sequence (Q9BYT3 whole entry, looked up): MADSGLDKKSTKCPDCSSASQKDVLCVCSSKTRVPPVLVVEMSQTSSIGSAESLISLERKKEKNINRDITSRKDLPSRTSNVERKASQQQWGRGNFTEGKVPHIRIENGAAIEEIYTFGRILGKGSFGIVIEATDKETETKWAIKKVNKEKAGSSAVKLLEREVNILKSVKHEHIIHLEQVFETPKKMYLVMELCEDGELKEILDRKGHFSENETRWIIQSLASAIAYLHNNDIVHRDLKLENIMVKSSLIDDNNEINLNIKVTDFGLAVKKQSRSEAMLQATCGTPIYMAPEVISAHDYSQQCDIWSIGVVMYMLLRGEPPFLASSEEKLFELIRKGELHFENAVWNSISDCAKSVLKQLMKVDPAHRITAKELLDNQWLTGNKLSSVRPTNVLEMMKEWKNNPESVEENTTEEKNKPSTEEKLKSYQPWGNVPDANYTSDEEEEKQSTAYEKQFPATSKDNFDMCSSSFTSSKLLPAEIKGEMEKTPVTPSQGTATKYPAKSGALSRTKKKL
PD-1 reversal = reversal of PD-1 mediated T-cell inhibition; activation, % (concentration not given with the values); 29,000 tested, under 10 active; AID 2316; primary human CD4 T cells, PD-L1 beads, CellTiter-Glo 96 h; call rule not given here;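 note: 0% = median vehicle wells and 100% = positive control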
* = called active by the depositor; ? = inconclusive; / = no result given. Shown is part of a subset that was picked to be rich in hits.

SMILES	NOMO-1 viab	STK33 kin inh	PD-1 reversal
O=C1CSC(c2ccccc2)N1C1CCCCC1 (stereo not given)	25.9	/	-0.5
CC12CCC(C(=O)N3NC(=O)[C@@H](c4ccccc4)[C@@H]3c3ccccc3)(OC1=O)C2(C)C (stereo not given in full)	29.6	/	-1.5
CCC(Oc1cccc(NC(=O)c2ccc([N+](=O)[O-])cc2)c1)C(=O)c1ccccc1 (stereo not given)	35.5	2.5	/
O=C(CC1NCCNC1=O)Nc1ccccc1[N+](=O)[O-] (stereo not given)	11.8	1.1	/
C[C@@H]1CN([C@H](C)CO)C(=O)Cc2cc(NS(=O)(=O)c3cccs3)ccc2O[C@@H]1CN(C)Cc1ccc(C(=O)Nc2ccccc2N)cc1	116.1*	/	-0.1
C/C=C(/C)C(=O)O[C@@H]1c2cc(OC)c(OC)cc2-c2c(ccc(OC)c2OC)C[C@H]2C(=O)OC[C@H]12	116.8*	-5.0	-1.7
Cc1nc(SCc2csc(C)n2)c2c3c(sc2n1)CCCC3	10.4	9.9	-4.1
COc1ccc2[nH]c(=O)c(CN(C)C(=O)c3cccc(Cl)c3)cc2c1	17.4	-0.8	0.3
COc1cc([N+](=O)[O-])ccc1NC(=O)CS(=O)(=O)Cc1ccccc1	18.6	-0.5	-0.7
Cn1c(=O)c2c(nc(NCCN)n2Cc2ccc(Cl)cc2)n(C)c1=O	17.3	1.9	2.4
C[C@@H]1CN([C@H](C)CO)C(=O)Cc2cc(NC(=O)Nc3cccc4ccccc34)ccc2O[C@@H]1CN(C)Cc1ccc2c(c1)OCO2	115.8*	1.1	-1.1
CCOC(=O)c1c(NC(=O)Cn2cnc3ccccc3c2=O)sc(C)c1C	42.8	-5.7	1.4
C[C@H]1CN([C@@H](C)CO)C(=O)Cc2cc(NC(=O)Nc3ccc(C(F)(F)F)cc3)ccc2O[C@H]1CN(C)Cc1ccncc1	133.6*	0.3	-2.4
C[C@@H]1CN([C@H](C)CO)C(=O)c2cccc(NC(=O)Nc3ccc(C(F)(F)F)cc3)c2O[C@@H]1CN(C)S(=O)(=O)c1ccc(Cl)cc1	117.3*	/	-6.7
C[C@@H]1CN([C@H](C)CO)C(=O)Cc2cc(NS(=O)(=O)c3ccc(F)cc3)ccc2O[C@H]1CN(C)Cc1ccncc1	5.9	-1.3	/
C[C@@H]1CN([C@H](C)CO)C(=O)c2cc(NC(=O)Nc3ccc(C(F)(F)F)cc3)ccc2O[C@H]1CN(C)Cc1ccc2c(c1)OCO2	53.6	/	/
COC(=O)c1c(NC(=O)CCN2C(=O)c3ccccc3C2=O)sc(C)c1-c1ccccc1	-17.3	-1.6	0.4
CC1CCc2c(sc(NC(=O)c3cc(-c4cccnc4)nc4ccc(Cl)cc34)c2C(N)=O)C1 (stereo not given)	29.5	-0.7	/
c1ccc(-c2nc(C34CC5CC(CC(C5)C3)C4)co2)cc1	99.2*	/	-0.5
C[C@@H]1CN([C@@H](C)CO)C(=O)Cc2cc(NC(=O)Nc3ccc(C(F)(F)F)cc3)ccc2O[C@@H]1CN(C)C(=O)Nc1ccccc1	111.5*	1.6	-2.2
N#CCCN(Cc1ccco1)S(=O)(=O)c1ccccc1	-5.9	-3.3	-0.4
COc1ccc(/C=C2/SC(=S)N(C)C2=O)cc1	-15.0	/	0.2
C1=Cc2nonc2C2C=C(c3ccccc3)N=C12 (stereo not given)	91.9*	/	-1.2
C(=NCc1ccco1)c1cn(-c2ccccc2)nc1-c1ccccc1	104.9*	0.1	-5.2
Cc1ccc(S(=O)(=O)NCc2ccccc2)cc1	11.8	/	-0.6
SMILES	NOMO-1 viab	STK33 kin inh	PD-1 reversal
COc1ccc(NC(=O)Nc2cccc3c2O[C@H](CN(C)Cc2ccc(C(F)(F)F)cc2)[C@@H](C)CN([C@H](C)CO)C3=O)cc1	106.2*	/	-1.8
C[C@H]1CN([C@@H](C)CO)C(=O)c2cccc(NC(=O)Nc3ccc(F)cc3)c2O[C@H]1CN(C)S(=O)(=O)c1ccc(Cl)cc1	100.3*	/	-5.7
C[C@H]1CN([C@@H](C)CO)C(=O)c2cc(NC(=O)CCCCCC(=O)Nc3ccccc3N)ccc2O[C@H]1CN(C)Cc1ccc(-c2ccccc2)cc1	109.1*	/	-1.6
c1ccc(CSC23CC4CC(CC(C4)C2)C3)cc1	56.7	/	-3.0
O=C(Nc1ccc(S(=O)(=O)Nc2ccccn2)cc1)c1cc2ccccc2oc1=O	15.4	2.5	-1.0
O=C(CN1CCCCC1)Nc1sc2c(c1C(=O)Nc1ccc(Br)cc1)CCC2	13.9	-6.1	-2.3
Cc1ccc(C2=NN(C(=O)CCC(=O)O)C(c3ccc(F)cc3)C2)cc1 (stereo not given)	35.2	0.3	-2.9
COC(=O)c1c(C)oc2ccc(N(C(=O)c3ccccc3)S(=O)(=O)c3cccs3)cc12	19.8	2.3	-0.8
C=C(C)C(=O)O[C@H]1[C@H]2C(=C)C(=O)O[C@@H]2C[C@@H](C)/C=C/C(=O)[C@](C)(O)[C@@H]1OC(C)=O	118.4*	3.9	-13.5
COc1ccc(S(=O)(=O)N(C)CC(=O)NC2CC2)cc1C	-7.6	-0.9	/
Cc1cccc(-c2noc(CN(C(=O)c3ccc([N+](=O)[O-])c(C)c3)C(C)C)n2)c1	131.7*	-0.7	-9.6
CN(CC(=O)Nc1cccc(Cl)c1)S(=O)(=O)c1ccccc1	1.7	-1.6	-0.4
C[C@@H]1CN([C@@H](C)CO)C(=O)c2cccc(NC(=O)CCCCCC(=O)Nc3ccccc3N)c2O[C@@H]1CN(C)Cc1ccc(Cl)c(Cl)c1	126.3*	/	-0.3
Cc1ccc(N=Cc2cc3ccccc3nc2Cl)cc1Cl	113.9*	/	-4.0
COc1cc([C@@H]2c3cc4c(cc3[C@@H](O[C@@H]3O[C@@H]5CO[C@@H](C)O[C@H]5[C@H](O)[C@H]3O)[C@H]3COC(=O)[C@H]23)OCO4)cc(OC)c1O	117.5*	-1.4	/
COc1cccc(NC(=O)CN(C)S(=O)(=O)c2ccc(OC)c(C)c2)c1	-15.8	-1.0	-0.3
C[C@H]1CN([C@@H](C)CO)C(=O)c2cc(NC(=O)CCCCCC(=O)Nc3ccccc3N)ccc2O[C@H]1CN(C)Cc1ccc(Cl)c(Cl)c1	111.1*	/	-1.3
COc1ccc(S(=O)(=O)N(C)C[C@H]2Oc3ccc(NC(=O)Nc4ccc(C(F)(F)F)cc4)cc3CC(=O)N([C@@H](C)CO)C[C@@H]2C)cc1	5.9	-4.5	0.0
S=c1[nH]nc(CSCc2cccc3ccccc23)n1C1CCCCC1	23.9	/	-0.3
O=C1CC(c2ccccc2)C(=O)N1c1cc(Cl)cc(Cl)c1 (stereo not given)	-3.4	/	-1.1
COc1cccc([C@H]2C(C#N)=C(N)C(C#N)(C#N)C3=CCC(C)C[C@@H]32)c1 (stereo not given in full)	126.8*	/	-3.1
Cc1noc(C)c1S(=O)(=O)Nc1ccc2c(c1)CC(=O)N([C@@H](C)CO)C[C@H](C)[C@@H](CN(C)Cc1ccc(C(F)(F)F)cc1)O2	65.2	6.1	/
C[C@@H]1CN([C@@H](C)CO)C(=O)c2cccc(NC(=O)Nc3ccc(F)cc3)c2O[C@H]1CN(C)Cc1ccc(C(F)(F)F)cc1	102.6*	/	-6.7
COC(=O)C(C)Sc1nnc(-c2ccc(Br)cc2)o1 (stereo not given)	39.9	/	0.2
